HSF-1 act – increases HSF-1 driven luciferase reporter signal; NIH3T3-HGL HSF-1 luciferase reporter, MG132, 8 h; 100% = twice DMSO control signal; activation, % at 9 µM; 300,000 tested, 1.7% active; AID 504408;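 active = mean replicate activation of at least 50% with a set share of replicates each reaching 50%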;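 also: 0% = median of the neutral control wells and 100% = twice that signal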
HSP90 inh – inhibitors of HSP90 luciferase refolding in rabbit reticulocyte lysate | luciferase refolding luminescence, 3 h | 290,000 tested, 0.91% active | AID 1789 | inhibition, % at 5.6 µM;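 active = inhibition above the screen-wide mean plus 3 SD, computed separately per campaign, cut at about 16% in these data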;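 also: 0% = DMSO wells and 100% = 60 µM geldanamycin wells; inhibitors lower the luminescence because luciferase stays unfolded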
HIF act – HIF pathway transcriptional activation; U2OS HRE-luciferase reporter, luminescence; normalized: DMSO 0%, desferrioxamine 100%; activation, % at 7.5 µM (by protocol); 300,000 tested, 0.32% active;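 active = mean activation of at least 10% of the iron chelator positive control signal, with at least half of replicates also reaching 10%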
ARNT-TACC3 inh – disrupts binding between human ARNT and TACC3. Q9Y6A5. AlphaScreen His-ARNT PAS-B/GST-TACC3 binding, luminescence; TACC3 fragment carries E629A point mutation. inhibition, % at 9.99 µM. 390,000 tested, 0.66% active;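 active = mean inhibition of replicates at least 50% and at least half of replicates each reaching 50%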;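 also: 0% = complete ARNT plus TACC3 wells and 100% = ARNT alone without TACC3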
HSF1 inhib – HSF1 inhibition; NIH3T3-HGL HSE-luciferase, MG132-induced, luminescence 8 h; hits give low values; activity change, negative = inhibition, % at 7.5 µM (by protocol); 300,000 tested, 0.77% active;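 active = more than half of replicate wells show activity change below -50%, luminescence cut by over half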;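 also: luciferase reports HSF-1 transcriptional activity via heat shock element; 0% = median of DMSO wells and -100% = zero luminescence signal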
* marks the source's active call; other numbers are inactive results; nt = no result shown. An excerpt weighted towards active compounds, which were near 3.1% of everything screened.

SMILES | HSF-1 act | HSP90 inh | HIF act | ARNT-TACC3 inh | HSF1 inhib
CO[C@@H]1CN(C)C(=O)c2cc(NS(=O)(=O)c3ccc(-c4ccccc4)cc3)ccc2OC[C@H](C)NC[C@@H]1C | nt | nt | nt | 2 | nt
CCCCNC(=O)c1ccc(Cn2c(=S)[nH]c3c([nH]c4ccc(OC)cc43)c2=O)cc1 | -71 | -1 | -5 | -4 | -71*
O=C(N/N=C/c1ccccc1[N+](=O)[O-])c1cccs1 | 61* | -2 | 5 | -5 | 39
COc1ccc(-c2cc(-c3cc(C)ccc3O)[nH]n2)cc1 | 264* | -2 | 4 | -7 | 252
C[C@@H]1CCCCO[C@H](CN(C)C(=O)CCCN(C)C)[C@H](C)CN([C@@H](C)CO)C(=O)c2cc(NS(C)(=O)=O)ccc2O1 | nt | nt | nt | -9 | nt
Cc1cccc(C2c3[nH]c4ccccc4c3CCN2Cc2cnn(-c3ccc(F)cc3)c2)n1 (configuration not stated) | 56* | 2 | 0 | -3 | 25
COc1ccc(OCc2cc(C(=O)N(C)Cc3cc(C)no3)no2)c(Cl)c1 | 30 | -3 | 3 | -2 | 37
O=C(O)CCN1C(=O)/C(=C/c2ccc(-c3nc4ccccc4s3)o2)SC1=S | 0 | 1 | 1 | 64* | -5
CCC(=NCc1ccc(Cl)c(Cl)c1)c1nc(-c2ccco2)oc1O | 72* | -4 | 0 | 0 | 37
O=C(CCSc1ccc(Cl)cc1)N1CCCCCC1 | 107* | -3 | 3 | -8 | 75
O=C(CSc1c[nH]c2ccccc12)NCc1ccc2c(c1)OCO2 | -8 | 2 | 44* | -2 | 3
CCC(C)(C)n1nnnc1C(c1cc2cc(C)cc(C)c2[nH]c1=O)N1CCCC1 (configuration not stated) | nt | 2 | nt | 1 | nt
Cn1cnnc1Sc1ccc(/C=C/C(=O)c2ccc(O)cc2)cc1[N+](=O)[O-] | 58* | 1 | 0 | 0 | 30
C[C@@H]1CN([C@H](C)CO)C(=O)Cc2cc(NC(=O)Nc3cccc4ccccc34)ccc2O[C@H]1CN(C)Cc1ccncc1 | nt | nt | nt | -2 | nt
COc1ccc(CNC(=O)C[C@@H]2C=C[C@H](NS(=O)(=O)c3cccc(OC)c3)[C@H](CO)O2)cc1 | nt | nt | nt | 6 | nt
CCCC(=O)Nc1nc(C)c(-c2csc(Nc3cc(OC)ccc3OC)n2)s1 | 0 | -1 | -1 | 10 | 3
Clc1ccc(-c2cn3c(n2)SCC3)cc1 | 58* | 2 | 2 | -18 | 11
O=C1C=C(c2ccccc2)C(=O)N1Nc1ccccc1 | 41 | 3 | 1 | nt | 37
Cc1ccc(CCNC(=O)c2cc(S(=O)(=O)N3CCCCC3)c[nH]2)cc1 | 28 | 5 | 0 | -3 | 4
CCCNC(=O)N1[C@@H](CO)[C@@H](c2ccccc2)[C@@H]1CNC(=O)c1cccc(F)c1 | nt | nt | nt | -24 | nt
C[C@@H]1CN([C@@H](C)CO)C(=O)c2cccc(NC(=O)c3ccncc3)c2O[C@@H]1CN(C)C(=O)Nc1ccc(C(F)(F)F)cc1 | nt | nt | nt | -1 | nt
COc1ccc(CCNCc2cc(C)n(-c3ccc(OC)cc3)c2C)cc1 | 67* | 5 | -37 | 11 | 18
O=C(O)c1cc([N+](=O)[O-])c(NCCC2=CCCCC2)c([N+](=O)[O-])c1 | 59* | 4 | 0 | -5 | 20
O=C(CSCc1ccc(Br)cc1)N1CCCC1 | 57* | -4 | 0 | 1 | 15
O=C(C[C@@H]1CC[C@@H]2[C@H](COC[C@@H](O)CN2C(=O)Nc2ccc(Cl)cc2)O1)NCCc1ccncc1 | nt | nt | nt | -2 | nt
SMILES | HSF-1 act | HSP90 inh | HIF act | ARNT-TACC3 inh | HSF1 inhib
COc1ccc2oc(C(=O)NC3CCCCC3)c(C)c2c1 | 61* | -1 | 3 | -7 | 37
Oc1ccc2ccccc2c1C=Nc1ccccc1-c1nc2ccccc2[nH]1 | 59* | -3 | 1 | -18 | 27
COc1ccc(-c2cc(-c3ccc(C)cc3)n[nH]2)c(O)c1 | 31 | -2 | 1 | -1 | 8
O=C(COC(=O)/C=C/c1cccc([N+](=O)[O-])c1)NCc1ccco1 | 200* | 2 | 2 | -30 | 181
CN(C)c1ccc(/C=C/C(=O)c2ccccc2O)cc1 | 58* | 6 | 2 | nt | 24
c1n[nH]c(NC2=NCCC2)n1 | -10 | 1 | 0 | 61* | -6
